Laboratory results: PubChem BioAssay (NCI)
Values joined by “and” are separate entries in the source; they are usually repeats but may differ in a detail not shown here. Equal values may be shown once. Compounds without any hit were thinned out: in the full panel of roughly 83,000, 20% have a hit.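 For each line, cells grew in 96-well plates with the test compound present at a single concentration for 48 hours.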 Active and inactive are the calls of the source.

Each molecule was assayed on HOP-92 NSCLC (assay: NCI-60 one-dose screen, 48 h (100 = growth as untreated, 0 = no growth, -100 = all killed)). Settings: 10 µM.
Description: Growth inhibition of the HOP-92 human Non-Small Cell Lung tumor cell line is measured as a screen for anti-cancer activity. Cells are grown in 96 well plates and exposed to the test compound for 48 hours. Compounds are tested at a single concentration, which is 10^-5 M for most compounds. The reported endpoint is percent growth (GI% or GIPRCNT), where numbers from 0 - 100% represent growth inhibition, and numbers from -100% - 0 represent cell death. For example, a value of 40 represents 60% growth inhibition. A value of 0 means no net growth occurred over the course of the experiment. A value of -40 indicates 40% of cells at the beginning of the experiment died by the end of the experiment. A value of -100 means all cells are dead at the end of the experiment.
NCI-60 Human Tumor Cell Lines Screen was performed using the standard one-dose NCI protocol, which is described in more detail at https://dtp.cancer.gov/discovery_development/nci-60/default.htm.
Compounds with GIPRCNT values below 10 were considered active. Activity score was based on GIPRCNT using the following formula: […]
Score is 0 for GIPRCNT values of 100 or above, 50 for GIPRCNT values of 0, and 100 for GIPRCNT values of -100.

Structure (SMILES) | growth
CC(=O)/C=C/c1ccc(N(CCO)Cc2ccc(C(C)(C)C)cc2)cc1 | 54.7% (inactive)

Same assay, conditions: 10 µM unless noted

Structure (SMILES) | growth
OB(O)c1ccsc1-c1nc2ccc3[nH]ncc3c2c2c1CCCC2 | 65.3% (inactive)
Cc1ccc(-c2nc([P+](c3ccccc3)(c3ccccc3)c3ccccc3)c(Nc3ccccc3)o2)cc1 | -14.4% (active)
Cc1nnc(NS(=O)(=O)c2ccc(N=Nc3ccc(N)nc3N)cc2)s1 | 95.5% (inactive)
COc1ccc(/C=N/C2=C(C#N)C(c3ccccc3)c3c(ccc4ccccc34)O2)cc1 (stereo not given) | 53.9% (inactive)
CCOC(=O)c1nnn(Cc2cc(=O)oc3c2ccc2ccccc23)c1C | 98.8% (inactive)
O=C(CN1C(=O)S/C(=C\C(Cl)=C\c2ccccc2)C1=O)NCCCn1ccnc1 | 52.5% (inactive)
O=C1OCC2=C1C(c1cccc(C(F)(F)F)c1)c1cc3c(cc1N2CCO)OCCO3 (stereo not given) | 63.3% (inactive)
CCN(C(=O)N1CCN(c2cc3c(cc2F)c(=O)c(C(=O)O)cn3C2CC2)CC1)c1nc(-c2ccccc2)cs1 | -18.4% (active)
CN(C)C1CCN(C(=O)c2ccc(NC(=O)Nc3ccc(-c4nc(N5CCOCC5)c5cccn5n4)cc3)cc2)CC1 | -31.2% (active)
CCN1CCN(C(=O)[C@]23CC[C@@H](C)[C@H](C)[C@@H]2C2=CC[C@@H]4[C@@]5(C)CCC(=O)C(C)(C)[C@@H]5CC[C@@]4(C)[C@]2(C)CC3)CC1 | -5.58% (active)
C=C1C(=O)O[C@H]2[C@H]1CC/C(COC(=O)NCCCCNC(=O)OC/C1=C/CC[C@@]3(C)O[C@H]3[C@H]3OC(=O)C(=C)[C@@H]3CC1)=C\CC[C@@]1(C)O[C@@H]21 | -32.8% (active)
CCCCC1=C(Br)C(=O)c2nc(C)ccc2C1=O | -8.03% (active)
OCc1cc(CN2CCCCC2)c(O)c2ncccc12 | 71.9% (inactive)
Cc1cc2nc(C(Cl)Cl)nc(-c3ccc(Cl)cc3)n2n1 | 16.1% (inactive)
COc1cc(-c2nc(SCCC(C)C)nc(Nc3ccc(F)cc3)c2C#N)cc(OC)c1OC | 72.6% (inactive)
O=Nc1c(O)ccc2ccccc12 | 66% (inactive) and 87.1% (inactive)
COC(=O)c1c2c(c(C)[n+]([O-])c1C)C(=O)C(NCCN1CCOCC1)=CC2=O | 146% (inactive)
COc1cc2c(cc1OCCCOC1=C=C=C(c3ccc4c(c3)c3cc(-c5ccc(OCCCOc6cc7c(cc6OC)C(=O)N6CCC[C@H]6C=N7)cc5)ccc3n4S(=O)(=O)c3ccc(C)cc3)C=C1)N=C[C@@H]1CCCN1C2=O | 69.3% (inactive)
Cc1ccc(C(=O)Nc2nc3c(s2)CN(Cc2ccccc2)CC3)cn1 | 97.5% (inactive)

Structure (SMILES) | growth
O=C(CN1C(=O)S/C(=C\C(Cl)=C\c2ccccc2)C1=O)NC1C=CS(=O)(=O)C1 (stereo not given) | 37.2% (inactive)
COc1ccc(C/C(C)=C(\c2ccc(O)cc2)c2ccc(OCCCN(C)C)cc2)cc1 | 68.7% (inactive)
Cc1ccc(C(=O)Nc2ccc(CN3CCN(C)CC3)c(C(F)(F)F)c2)cc1C#Cc1cnc(N)cc1C#N | -39.8% (active)
CN(C)c1ccc2nc3ccc(=O)cc-3sc2c1 | 49% (inactive) and 61% (inactive)
Cc1cc(N2CCN(CC(=O)Nc3ccc4c(ccn4Cc4ccccc4)c3)CC2)nc(N2CCCCCC2)n1 | 0.991% (active)
c1cc(NCCCCN2CCOCC2)c2ccc3c(ccc4c(NCCN5CCOCC5)ccnc43)c2n1 | 56.8% (inactive)
c1ccc(-c2cc(-c3cc(-c4ccccc4)on3)no2)cc1 | 86.1% (inactive)
O=C(c1cccc(Br)c1)N1CCN(c2ccnc3cc(Cl)ccc23)CC1 | 78.7% (inactive)
COc1ccc(C2Nc3nc(SC)nc(N)c3N=C3c4ccccc4CCC32)cc1 (stereo not given) | 50.7% (inactive)
CCOC(=O)n1cc(-c2nonc2-c2cn(C)c3ccc(OC)cc23)c2cc(F)ccc21 | 71.4% (inactive)
CC(C)(C)CC(N)=O | 104% (inactive)
CCCN1C(=O)/C(=c2\sc3n(c2=O)NC2C(N=3)N(CC)C(=O)N2CC)c2ccccc21 (stereo not given) | 86.2% (inactive)
CC/C(=C(/c1ccc(O)cc1)c1ccc(OCCN2CCCCCC2)cc1)c1ccc(Cl)cc1 | 69.5% (inactive)
COC1/C=C/OC2(C)Oc3c(C)c(O)c4c(O)c(c(C=NOC(c5ccccc5)c5ccccc5)c(O)c4c3C2=O)NC(=O)/C(C)=C/C=C/C(C)C(O)C(C)C(O)C(C)C(OC(C)=O)C1C (stereo not given) | -8.12% (active)
C=C(C)[C@@H]1CC[C@]2(C(=O)O)CC[C@]3(C)[C@H](CC[C@@H]4[C@@]5(C)CCC(N)C(C)(C)[C@@H]5CC[C@]43C)[C@@H]12 (stereo not given in full) | 88.1% (inactive)
O=C1C(c2c[nH]c3ccccc23)=C(c2coc3cc(Br)ccc23)C(=O)N1O | 92.1% (inactive)
COc1ccc(/C=C/C(=O)c2cc3c(N)c(C(=O)Nc4ccccc4Cl)sc3nc2C)cc1 | 9.45% (active)
COc1ccc(Nc2ncnc3ccc(-c4cncc(NS(C)(=O)=O)c4)cc23)cc1Cl | -7.88% (active)
CCCCn1c(C(=O)c2c[nH]c3ccccc23)n[nH]c1=S | 89.4% (inactive)

Same assay, conditions: 100 µM

Structure (SMILES) | growth
CC(=O)/C=C/c1ccc(N(CCO)Cc2ccc(C(C)(C)C)cc2)cc1 | -94.5% (active)
